Assay results published in PubChem BioAssay.
Activity calls are given as the source filed them.

Assays:
[1] = system: PRMT1 (protein arginine N-methyltransferase 1); test: small molecules binding arginine methyltransferase PRMT1 – biochemical, small-molecule microarray, 635 nm fluorescence, primary screen (AID 1088); settings: higher = more signal;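 note: binding of Prmt1 protein to compounds spotted on small-molecule microarray slides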
[2] = growth effects on S. cerevisiae YJM789 – YJM789 clinical isolate, OD600, 24 h, basal, primary screen (AID 1089); settings: higher = more signal, called active from +8 up or from −8 down;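 note: growth of clinical yeast isolate S. cerevisiae YJM 789 seeded 1000 cells per well; test concentration not given here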
[3] = S. pombe growth modifiers, basal conditions – strain 972, OD600, 24 h, no modulator, primary screen (AID 1090);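 note: basal condition with compound alone and no growth modifier present; test concentration not given here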; settings: S. pombe 972 growth, higher = more signal, called active from +8 up or from −8 down
[4] = budding yeast growth modifiers under rapamycin – strain BY4716, OD600, 96 h, primary screen (AID 1091); note: test concentration not given here; settings: S. cerevisiae BY4716 + rapamycin, higher = more signal, called active from +8 up or from −8 down
[5] = molecular target: Torsin-1A-interacting protein 2 (Homo sapiens) (UniProt Q8NFQ8); test: small molecules binding lysate-expressed LULL1 – cell lysate, human LULL1 lysate, 635/667 nm fluorescence, primary screen (AID 1092); settings: small-molecule microarray, hLULL1 lysate binding, 635 nm fluorescence; higher = more signal;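 note: probe is lysate of COS7 cells overexpressing human LULL1; score merges per-feature 667 nm fluorescence with signal-to-noise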
[6] = optical density change of DRC41 E. coli – strain DRC41, OD650, 24 h, E. coli filamentation project, primary screen (AID 1093);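 note: MC1000 strain lacking acrAB efflux and sulA so SOS filamentation is blocked; test concentration not given here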; settings: E. coli DRC41 growth, higher = more signal, called active from +8 up or from −8 down
[7] = probe aLefty2 binding to arrayed compounds – biochemical, biotinylated probe, 635/667 nm fluorescence, primary screen (AID 1094); settings: small-molecule microarray, higher = more signal;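 note: score merges spot fluorescence near 667 nm with spot signal-to-noise ratio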
[8] = system: Noggin (protein binding on small-molecule microarray); test: small molecules binding Noggin protein – biochemical, 635/667 nm fluorescence, primary screen (AID 1095); settings: 635 nm fluorescence, higher = more signal;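 note: score merges 667 nm feature fluorescence with signal to noise over triplicate slides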
[9] = molecular target: Neurogenic locus notch homolog protein 3 (Homo sapiens) (UniProt Q9UM47); test: small molecules binding NOTCH3 protein – biochemical, 635/667 nm fluorescence, primary screen (AID 1096); settings: small-molecule microarray, 635 nm fluorescence, higher = more signal
[10] = probe aEGFR binding to arrayed compounds – biochemical, biotinylated probe, 635/667 nm fluorescence, primary screen (AID 1097); settings: small-molecule microarray, higher = more signal;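 note: probe is a biotinylated anti-EGFR antibody binding compounds printed on slides; score combines fluorescence near 667 nm and signal to noise of each spot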
[11] = system: Plasmodium falciparum Sir2 (PF13_0152, Sir2A); test: Plasmodium falciparum Sir2A binding compounds – biochemical, small-molecule microarray, 635 nm fluorescence, primary screen (AID 1098); settings: fluorescence 635 nm, higher = more signal;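 note: score merges spot fluorescence intensity with its signal-to-noise ratio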
[12] = probe aDKK1 binding to arrayed compounds – biochemical, biotinylated probe, 635/667 nm fluorescence, primary screen (AID 1099); settings: small-molecule microarray, higher = more signal;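 note: score merges 667nm spot fluorescence with signal to noise across triplicate slides; reference of the scale not given here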
[13] = probe aCHRDL2 binding to arrayed compounds – biochemical, biotinylated probe, 635/667 nm fluorescence, primary screen (AID 1100); settings: small-molecule microarray, higher = more signal
[14] = change in splice reporter luminescence, either direction, cell-based, HEK293, spliceosome inhibition project, primary screen (AID 1101); settings: HEK293 splicing luciferase reporter, 24 h, higher = more signal, called active from +8 up or from −8 down;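 note: HEK293 cells carrying a splicing-competent luciferase reporter gene; test concentration not given here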
[15] = molecular target: Fibroblast growth factor 10 (Homo sapiens) (UniProt O15520); test: compounds binding fibroblast growth factor 10 – biochemical, small-molecule microarray, 635 nm fluorescence, primary screen (AID 1102); settings: FGF10 binding, fluorescence 635 nm, higher = more signal
[16] = system: glycogen synthase kinase-3 (GSK3A per assay name; protocol says GSK3B); test: compounds binding glycogen synthase kinase-3 – biochemical, small-molecule microarray, 635 nm fluorescence, GSK3A, primary screen (AID 1103); settings: fluorescence 635 nm, higher = more signal; note: the record names both GSK3A and GSK3B
[17] = molecular target: Epidermal growth factor receptor (Homo sapiens) (UniProt P00533); test: compounds binding epidermal growth factor receptor – biochemical, small-molecule microarray, 635 nm fluorescence, primary screen (AID 1104); settings: EGFR binding, higher = more signal;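 note: score merges 667 nm emission intensity with spot signal to noise over triplicate slides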
[18] = molecular target: Follistatin-related protein 3 (Homo sapiens) (UniProt O95633); test: compounds binding follistatin-related protein 3 – biochemical, small-molecule microarray, 635 nm fluorescence, primary screen (AID 1105); settings: FSTL3 binding, higher = more signal;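 note: score merges emission near 667 nm and signal to noise per printed spot across three slides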
[19] = molecular target: Dickkopf-related protein 1 (Homo sapiens) (UniProt O94907); test: small molecules binding DKK1 protein – biochemical, small-molecule microarray, 635 nm fluorescence scan, primary screen (AID 1106); settings: higher = more signal;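 note: score merges emission near 667 nm with signal to noise over three replicate slides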
[20] = system: Inhibin beta A chain (activin A); test: small molecules binding activin A – biochemical, small-molecule microarray, 635 nm fluorescence scan, primary screen (AID 1107); settings: INHBA, higher = more signal;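 note: mouse activin A protein probed at 4.33 µg/mL on printed slides; score merges bound-protein fluorescence near 667 nm with spot signal-to-noise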

Chain of Dickkopf-related protein 1 (Homo sapiens) (O94907 whole entry, looked up): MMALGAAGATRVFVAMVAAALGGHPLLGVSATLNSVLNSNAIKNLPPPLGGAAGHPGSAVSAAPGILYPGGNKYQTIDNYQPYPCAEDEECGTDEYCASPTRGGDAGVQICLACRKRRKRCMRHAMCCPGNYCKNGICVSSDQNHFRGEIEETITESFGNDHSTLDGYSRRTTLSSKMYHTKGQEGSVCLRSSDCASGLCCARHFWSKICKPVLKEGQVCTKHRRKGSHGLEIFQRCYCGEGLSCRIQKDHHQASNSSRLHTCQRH
Chain of Neurogenic locus notch homolog protein 3 (Homo sapiens) (Q9UM47 whole entry, looked up): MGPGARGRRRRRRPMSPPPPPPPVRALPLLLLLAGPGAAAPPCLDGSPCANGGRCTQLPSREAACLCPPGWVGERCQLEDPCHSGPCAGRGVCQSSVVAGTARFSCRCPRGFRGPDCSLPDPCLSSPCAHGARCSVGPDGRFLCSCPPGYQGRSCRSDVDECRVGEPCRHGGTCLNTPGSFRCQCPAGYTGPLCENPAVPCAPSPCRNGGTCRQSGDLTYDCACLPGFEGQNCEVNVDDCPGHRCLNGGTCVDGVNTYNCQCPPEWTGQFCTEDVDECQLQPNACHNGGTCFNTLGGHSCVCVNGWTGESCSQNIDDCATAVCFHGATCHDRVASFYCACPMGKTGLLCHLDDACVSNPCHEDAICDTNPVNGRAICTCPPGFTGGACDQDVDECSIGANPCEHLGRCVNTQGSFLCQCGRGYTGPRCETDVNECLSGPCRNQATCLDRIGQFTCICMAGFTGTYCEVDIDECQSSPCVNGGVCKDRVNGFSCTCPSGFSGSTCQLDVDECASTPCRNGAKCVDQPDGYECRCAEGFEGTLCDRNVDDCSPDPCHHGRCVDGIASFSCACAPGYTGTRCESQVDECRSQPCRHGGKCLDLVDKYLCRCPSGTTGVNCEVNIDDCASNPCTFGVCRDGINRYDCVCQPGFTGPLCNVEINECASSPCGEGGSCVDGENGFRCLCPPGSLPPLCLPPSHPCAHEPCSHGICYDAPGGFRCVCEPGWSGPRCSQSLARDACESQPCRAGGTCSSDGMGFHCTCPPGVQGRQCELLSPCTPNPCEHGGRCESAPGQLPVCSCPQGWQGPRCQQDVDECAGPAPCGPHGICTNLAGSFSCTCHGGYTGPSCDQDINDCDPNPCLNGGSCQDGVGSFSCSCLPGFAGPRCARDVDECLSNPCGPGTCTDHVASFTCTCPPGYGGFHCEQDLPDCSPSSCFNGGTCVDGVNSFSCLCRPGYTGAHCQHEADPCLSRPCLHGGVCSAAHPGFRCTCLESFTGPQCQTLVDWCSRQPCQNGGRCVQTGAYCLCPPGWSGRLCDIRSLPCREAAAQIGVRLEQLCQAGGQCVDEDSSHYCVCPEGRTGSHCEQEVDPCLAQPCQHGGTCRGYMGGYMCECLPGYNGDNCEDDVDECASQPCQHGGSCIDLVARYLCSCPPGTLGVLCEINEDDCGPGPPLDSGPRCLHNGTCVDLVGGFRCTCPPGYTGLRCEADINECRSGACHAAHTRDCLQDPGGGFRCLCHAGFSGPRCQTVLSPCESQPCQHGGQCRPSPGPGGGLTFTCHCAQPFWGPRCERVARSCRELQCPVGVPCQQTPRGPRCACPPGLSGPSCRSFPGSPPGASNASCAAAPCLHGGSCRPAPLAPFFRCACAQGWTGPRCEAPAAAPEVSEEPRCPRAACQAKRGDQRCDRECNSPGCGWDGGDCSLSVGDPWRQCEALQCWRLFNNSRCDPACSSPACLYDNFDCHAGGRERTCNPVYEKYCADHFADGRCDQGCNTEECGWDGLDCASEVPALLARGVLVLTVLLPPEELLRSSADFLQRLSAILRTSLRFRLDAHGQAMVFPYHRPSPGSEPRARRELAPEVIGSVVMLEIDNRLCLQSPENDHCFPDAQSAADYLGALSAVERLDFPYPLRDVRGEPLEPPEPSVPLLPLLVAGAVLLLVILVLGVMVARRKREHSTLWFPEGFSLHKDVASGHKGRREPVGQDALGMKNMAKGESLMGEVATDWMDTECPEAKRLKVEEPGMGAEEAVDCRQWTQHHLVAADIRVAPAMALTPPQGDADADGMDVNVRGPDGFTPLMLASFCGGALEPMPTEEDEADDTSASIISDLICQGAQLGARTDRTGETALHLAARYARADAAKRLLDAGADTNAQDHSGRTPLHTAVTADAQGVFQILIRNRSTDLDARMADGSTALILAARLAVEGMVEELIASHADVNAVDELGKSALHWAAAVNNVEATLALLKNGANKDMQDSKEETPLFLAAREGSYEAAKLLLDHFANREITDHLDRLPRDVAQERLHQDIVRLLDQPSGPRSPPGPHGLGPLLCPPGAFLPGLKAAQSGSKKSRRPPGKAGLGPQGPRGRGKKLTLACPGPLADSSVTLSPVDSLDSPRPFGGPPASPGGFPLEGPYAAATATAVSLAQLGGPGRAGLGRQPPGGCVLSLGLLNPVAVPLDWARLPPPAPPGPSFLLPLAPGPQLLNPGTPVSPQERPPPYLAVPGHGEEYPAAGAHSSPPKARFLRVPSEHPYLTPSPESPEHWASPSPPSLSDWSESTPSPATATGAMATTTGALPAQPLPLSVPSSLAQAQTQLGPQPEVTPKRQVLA
Chain of Fibroblast growth factor 10 (Homo sapiens) (O15520 whole entry, looked up): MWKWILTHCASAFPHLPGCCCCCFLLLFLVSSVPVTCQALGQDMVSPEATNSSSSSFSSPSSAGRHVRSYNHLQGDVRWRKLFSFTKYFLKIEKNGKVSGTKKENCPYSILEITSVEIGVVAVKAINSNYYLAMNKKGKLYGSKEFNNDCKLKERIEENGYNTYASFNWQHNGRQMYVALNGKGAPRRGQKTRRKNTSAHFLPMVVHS
Chain of Follistatin-related protein 3 (Homo sapiens) (O95633 whole entry, looked up): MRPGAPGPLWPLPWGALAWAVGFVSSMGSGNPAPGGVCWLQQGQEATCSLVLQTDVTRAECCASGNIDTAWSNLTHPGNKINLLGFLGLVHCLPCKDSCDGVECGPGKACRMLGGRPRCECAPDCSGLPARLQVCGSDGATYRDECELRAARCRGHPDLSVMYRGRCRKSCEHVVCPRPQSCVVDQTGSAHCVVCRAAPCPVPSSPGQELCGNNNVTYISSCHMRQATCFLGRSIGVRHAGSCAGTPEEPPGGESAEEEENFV
Chain of Epidermal growth factor receptor (Homo sapiens) (P00533 whole entry, looked up): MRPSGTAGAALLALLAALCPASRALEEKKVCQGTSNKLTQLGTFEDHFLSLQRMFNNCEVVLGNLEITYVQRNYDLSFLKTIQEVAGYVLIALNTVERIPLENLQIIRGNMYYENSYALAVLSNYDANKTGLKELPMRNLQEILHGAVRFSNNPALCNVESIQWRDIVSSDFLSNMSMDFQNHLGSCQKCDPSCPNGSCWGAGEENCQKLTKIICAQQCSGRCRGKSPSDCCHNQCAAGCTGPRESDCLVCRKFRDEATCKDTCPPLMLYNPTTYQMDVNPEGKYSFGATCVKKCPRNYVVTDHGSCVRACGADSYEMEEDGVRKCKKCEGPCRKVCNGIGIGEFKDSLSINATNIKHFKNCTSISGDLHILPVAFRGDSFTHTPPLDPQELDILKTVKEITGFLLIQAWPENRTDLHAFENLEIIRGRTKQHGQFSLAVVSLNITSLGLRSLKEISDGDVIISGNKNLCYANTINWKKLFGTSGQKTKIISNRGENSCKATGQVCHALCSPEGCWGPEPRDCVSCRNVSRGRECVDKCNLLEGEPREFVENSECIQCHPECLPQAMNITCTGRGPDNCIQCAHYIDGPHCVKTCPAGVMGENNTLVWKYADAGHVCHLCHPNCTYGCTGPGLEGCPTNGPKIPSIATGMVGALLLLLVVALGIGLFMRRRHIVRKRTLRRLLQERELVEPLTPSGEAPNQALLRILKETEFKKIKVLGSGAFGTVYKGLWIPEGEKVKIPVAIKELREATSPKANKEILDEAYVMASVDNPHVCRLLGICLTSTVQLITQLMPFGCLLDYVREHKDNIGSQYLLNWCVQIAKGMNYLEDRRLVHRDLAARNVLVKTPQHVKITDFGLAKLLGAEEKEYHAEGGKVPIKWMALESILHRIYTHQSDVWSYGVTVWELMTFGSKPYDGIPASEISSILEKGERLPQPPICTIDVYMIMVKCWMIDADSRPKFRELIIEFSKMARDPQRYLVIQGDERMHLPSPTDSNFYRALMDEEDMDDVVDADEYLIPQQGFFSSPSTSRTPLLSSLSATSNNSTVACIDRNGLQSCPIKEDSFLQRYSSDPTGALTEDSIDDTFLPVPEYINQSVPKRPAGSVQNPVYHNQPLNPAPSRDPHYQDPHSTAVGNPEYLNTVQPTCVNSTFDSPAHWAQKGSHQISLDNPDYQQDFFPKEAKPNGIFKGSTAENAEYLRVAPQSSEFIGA
Chain of Torsin-1A-interacting protein 2 (Homo sapiens) (Q8NFQ8 whole entry, looked up): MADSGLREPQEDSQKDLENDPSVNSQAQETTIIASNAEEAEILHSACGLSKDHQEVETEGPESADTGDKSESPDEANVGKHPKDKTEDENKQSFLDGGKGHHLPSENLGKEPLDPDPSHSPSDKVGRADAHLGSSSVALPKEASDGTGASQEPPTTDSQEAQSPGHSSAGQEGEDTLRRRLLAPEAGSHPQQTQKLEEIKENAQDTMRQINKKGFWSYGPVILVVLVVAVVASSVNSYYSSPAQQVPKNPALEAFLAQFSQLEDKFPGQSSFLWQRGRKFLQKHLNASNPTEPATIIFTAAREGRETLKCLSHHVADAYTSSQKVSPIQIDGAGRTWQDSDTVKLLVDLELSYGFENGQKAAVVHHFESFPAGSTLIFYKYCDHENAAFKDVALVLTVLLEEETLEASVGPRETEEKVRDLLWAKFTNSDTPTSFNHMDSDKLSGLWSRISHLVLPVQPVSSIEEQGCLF

| SMILES | composite z-score [1] | z-score [2] | z-score [3] | z-score [4] | composite z-score [5] | z-score [6] | composite z-score [7] | composite z-score [8] | composite z-score [9] | composite z-score [10] | composite z-score [11] | composite z-score [12] | composite z-score [13] | z-score [14] | composite z-score [15] | composite z-score [16] | composite z-score [17] | composite z-score [18] | composite z-score [19] | composite z-score [20] |
| --- | --- | --- | --- | --- | --- | --- | --- | --- | --- | --- | --- | --- | --- | --- | --- | --- | --- | --- | --- | --- |
| COC(=O)[C@H]1N=C(c2ccc(OCCCO)cc2)O[C@H]1c1ccccc1CN=[N+]=[N-] | 0.943 | -0.363 (inactive) | -0.225 (inactive) | 0.444 (inactive) | 1.84 | 0.887 (inactive) | 0.992 | -0.0277 | 0.27 | -0.131 | 0.555 | 0.613 | 1.22 | -0.0171 (inactive) | -0.418 | -1.04 | -0.771 | -0.605 | -1.56 | 0.635 |
| COCCOC(=O)N1C(=O)[C@@]2(c3cc(C#Cc4ccc(OC)cc4)ccc31)[C@H](C(N)=O)[C@H]1C(=O)O[C@H](c3ccccc3)[C@H](c3ccccc3)N1[C@@H]2c1ccc(OCCO)cc1 | 1.53 | 2.17 (inactive) | 0.719 (inactive) | 4.88 (inactive) | 2.75 | 1.31 (inactive) | -0.0757 | 1.43 | 1.07 | 0.0251 | 1.43 | -0.178 | -0.13 | -0.853 (inactive) | 1.42 | 1.33 | 0.769 | 1.34 | 0.631 | 0.343 |
| COC(=O)[C@@]1(Cc2ccc(OC)cc2)[C@H]2c3cc(C(=O)N(C)C)n(Cc4cc(F)c(F)c(F)c4)c3C[C@H]2CN1C(=O)c1ccccc1 | 0.456 | 0.725 (inactive) | 0.129 (inactive) | 4.07 (inactive) | 3.44 | -0.909 (inactive) | 0.625 | -0.217 | 1.04 | 0.58 | 0.85 | 1.59 | 1.03 | -2.2 (inactive) | 0.519 | 1.02 | 0.261 | 0.745 | -0.958 | 0.882 |
| COCCCNC(=O)[C@]1(CCS(=O)(=O)c2ccccc2)N=C(c2ccc(OCCCO)cc2)O[C@@H]1c1ccccc1 | 1.54 | -0.575 (inactive) | 0.127 (inactive) | 0.0389 (inactive) | 3.74 | 0.697 (inactive) | 0.255 | 0.712 | 1.11 | 0.141 | 1.86 | 0.126 | 0.937 | -0.594 (inactive) | 1.01 | 1.01 | 0.304 | 0.485 | 0.0266 | 0.455 |
| CCCC=C(CCC)[C@@H](NS(=O)(=O)CC)c1ccccc1 | 1.17 | 0.472 (inactive) | 1.22 (inactive) | 0.565 (inactive) | 2.57 | -0.66 (inactive) | 0.195 | 0.222 | 1.16 | 0.0093 | 0.903 | 0.303 | 0.726 | -3.42 (inactive) | 0.601 | 1.12 | 0.167 | 0.388 | -0.328 | 0.147 |
